Test results: PubChem BioAssay AID1159580 (chemical genetic matrix, 2015)
Among all 5,500 compounds or so, about 2,000 (36%) were called active. Inconclusive results (about 18%) are left out. This is one part of the list. Values without a mark were called inactive. No stated cut-off is given here; in the data, active means normalized growth mostly below about 0.91 (no sharp cut-off); inconclusive means no clear call, values can overlap the other calls; inactive means mostly above about 0.92.

Test: chemical genetic growth profiling, strain panel (AID 1159580);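 further: tested at 20 µM; growth read once vehicle control cultures reached saturation at 30 °C; 1 = growth at the plate median or of vehicle wells; lower values mean less growth of the strain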
Conditions: S. cerevisiae deletion strains, growth OD
[1] = locus YDL101C, strain DUN1, hits give low values
[2] = locus YHR030C, strain SLT2, hits give low values

## FC(F)(F)c1ccnc(N2CCCN(C(=S)Nc3ccc(Cl)cc3Cl)CC2)n1
Locus YAR019C, strain CDC15, hits give low values
  normalized growth: 0.974
Locus YBL105C, strain PKC1, hits give low values
  normalized growth: 0.977
Locus YBR135W, strain CKS1, hits give low values
  normalized growth: 0.972
Locus YBR136W, strain MEC1, hits give low values
  normalized growth: 0.973
Locus YBR160W, strain CDC28, hits give low values
  normalized growth: 0.974
Locus YDL017W, strain CDC7, hits give low values
  normalized growth: 0.966
Locus YDL028C, strain MPS1, hits give low values
  normalized growth: 0.975
[1]
  normalized growth: 0.975
Locus YDL108W, strain KIN28, hits give low values
  normalized growth: 0.975
Locus YDL132W, strain cdc53, hits give low values
  normalized growth: 0.977
Locus YDL214C, strain PRR2, hits give low values
  normalized growth: 0.966
Locus YDR052C, strain DBF4, hits give low values
  normalized growth: 0.972
Locus YDR054C, strain cdc34, hits give low values
  normalized growth: 0.976
Locus YDR226W, strain ADK1, hits give low values
  normalized growth: 0.982
Locus YDR477W, strain SNF1, hits give low values
  normalized growth: 0.985
Locus YER123W, strain YCK3, hits give low values
  normalized growth: 1
Locus YER133W, strain GLC7, hits give low values
  normalized growth: 0.993
Locus YFL009W, strain cdc4, hits give low values
  normalized growth: 0.98
Locus YFL029C, strain CAK1, hits give low values
  normalized growth: 0.963
Locus YFR003C, strain YPI1, hits give low values
  normalized growth: 0.972
Locus YFR019W, strain FAB1, hits give low values
  normalized growth: 0.996
Locus YFR028C, strain CDC14, hits give low values
  normalized growth: 0.979
Locus YGR040W, strain KSS1, hits give low values
  normalized growth: 0.985
Locus YGR052W, strain FMP48, hits give low values
  normalized growth: 1.04
Locus YGR092W, strain DBF2, hits give low values
  normalized growth: 0.9
[2]
  normalized growth: 0.712 (active)
Locus YHR079C, strain IRE1, hits give low values
  normalized growth: 0.848
Locus YHR082C, strain KSP1, hits give low values
  normalized growth: 1.08
Locus YHR205W, strain SCH9, hits give low values
  normalized growth: 0.946
Locus YIL147C, strain SLN1, hits give low values
  normalized growth: 0.972
Locus YJL095W, strain BCK1, hits give low values
  normalized growth: 0.942
Locus YJL128C, strain PBS2, hits give low values
  normalized growth: 0.978
Locus YJL157C, strain FAR1, hits give low values
  normalized growth: 0.981
Locus YJR016C, strain ILV3, hits give low values
  normalized growth: 0.989
Locus YJR066W, strain TOR1 (second series), hits give low values
  normalized growth: 0.953
Locus YJR066W, strain TOR1, hits give low values
  normalized growth: 1.03
Locus YKL048C, strain ELM1, hits give low values
  normalized growth: 0.961
Locus YKL067W, strain YNK1, hits give low values
  normalized growth: 0.973
Locus YKL101W, strain HSL1, hits give low values
  normalized growth: 0.958
Locus YKL193C, strain SDS22, hits give low values
  normalized growth: 0.978
Locus YKL203C, strain TOR2, hits give low values
  normalized growth: 1.02
Locus YLR113W, strain HOG1, hits give low values
  normalized growth: 0.689 (active)
Locus YLR133W, strain CKI1, hits give low values
  normalized growth: 0.979
Locus YLR403W, strain SFP1, hits give low values
  normalized growth: 0.982
Locus YML070W, strain DAK1, hits give low values
  normalized growth: 0.972
Locus YMR001C, strain CDC5, hits give low values
  normalized growth: 0.971
Locus YMR205C, strain PFK2 (second series), hits give low values
  normalized growth: 0.968
Locus YMR277W, strain FCP1, hits give low values
  normalized growth: 0.973
Locus YNL006W, strain LST8, hits give low values
  normalized growth: 0.98
Locus YNL020C, strain ARK1, hits give low values
  normalized growth: 0.966
Locus YNL161W, strain CBK1, hits give low values
  normalized growth: 0.982
Locus YNL183C, strain NPR1, hits give low values
  normalized growth: 1.01
Locus YNL207W, strain RIO2, hits give low values
  normalized growth: 0.964
Locus YNL222W, strain SSU72, hits give low values
  normalized growth: 0.978
Locus YNL307C, strain MCK1 (second series), hits give low values
  normalized growth: 0.95
Locus YOL078W, strain AVO1, hits give low values
  normalized growth: 0.986
Locus YOL136C, strain PFK27, hits give low values
  normalized growth: 0.959
Locus YOR061W, strain CKA2, hits give low values
  normalized growth: 0.961
Locus YOR119C, strain RIO1, hits give low values
  normalized growth: 1.06
Locus YOR231W, strain MKK1, hits give low values
  normalized growth: 0.873
Locus YOR329C, strain SCD5, hits give low values
  normalized growth: 0.973
Locus YPL031C, strain PHO85, hits give low values
  normalized growth: 0.975
Locus YPL153C, strain RAD53, hits give low values
  normalized growth: 0.982
Locus YPL204W, strain HRR25, hits give low values
  normalized growth: 0.966
Locus YPL209C, strain IPL1, hits give low values
  normalized growth: 0.973
Locus YPL256C, strain CLN2, hits give low values
  normalized growth: 0.777 (active)
Locus YPR025C, strain CCL1, hits give low values
  normalized growth: 0.976
Locus YPR106W, strain ISR1, hits give low values
  normalized growth: 0.977
Locus YPR111W, strain DBF20, hits give low values
  normalized growth: 0.96
Strain NNK1, hits give low values
  normalized growth: 0.962
Strain TSCII, hits give low values
  normalized growth: 0.978

## CCCc1cnc(N2CCCN(C(=S)Nc3cccnc3)CC2)nc1
Locus YAL013W, strain DEP1, hits give low values
  normalized growth: 0.998
Locus YBR229C, strain ROT2, hits give low values
  normalized growth: 0.997
Locus YCL061C, strain MRC1, hits give low values
  normalized growth: 1.01
[1]
  normalized growth: 1.06
Locus YDR150W, strain NUM1, hits give low values
  normalized growth: 1.03
Locus YEL061C, strain CIN8, hits give low values
  normalized growth: 0.959
Locus YGR078C, strain PAC10, hits give low values
  normalized growth: 1.02
[2]
  normalized growth: 1.05
Locus YHR087W, strain rtc3, hits give low values
  normalized growth: 0.992
Locus YJR043C, strain POL32, hits give low values
  normalized growth: 1.03
Locus YJR075W, strain HOC1, hits give low values
  normalized growth: 1.03
Locus YLR039C, strain RIC1, hits give low values
  normalized growth: 1
Locus YLR058C, strain SHM2 (second series), hits give low values
  normalized growth: 0.996
Locus YLR085C, strain ARP6, hits give low values
  normalized growth: 1.04
Locus YLR262C, strain YPT6, hits give low values
  normalized growth: 1.01
Locus YML094W, strain GIM5, hits give low values
  normalized growth: 1.02
Locus YMR219W, strain ESC1, hits give low values
  normalized growth: 1.01
Locus YMR263W, strain SAP30, hits give low values
  normalized growth: 1.03
Locus YNL153C, strain GIM3, hits give low values
  normalized growth: 1.02
Locus YNL298W, strain CLA4 (second series), hits give low values
  normalized growth: 0.999
Locus YNL322C, strain KRE1, hits give low values
  normalized growth: 0.987
Locus YNR030W, strain Alg12, hits give low values
  normalized growth: 1.01
Locus YPL055C, strain LGE1, hits give low values
  normalized growth: 1.02
Locus YPL241C, strain CIN2, hits give low values
  normalized growth: 1.02
Locus YPR135W, strain CTF4, hits give low values
  normalized growth: 1.07
